Reference: PMC4336329 (PLoS ONE, 2015)
Hit rate of the full screen: of about 310,000 compounds, about 2,200 (0.71%) showed an effect of 50% or more. Effects have a minus sign here. The full list was thinned out, with strong results kept by preference.

Biological target: human ether-à-go-go-related gene (hERG) potassium channel (human, UniProt Q12809)
Test: primary screen, population patch clamp on CHO cells stably expressing hERG; higher = less effect of the substance

Chain of human ether-à-go-go-related gene (hERG) potassium channel (Q12809 whole entry, looked up): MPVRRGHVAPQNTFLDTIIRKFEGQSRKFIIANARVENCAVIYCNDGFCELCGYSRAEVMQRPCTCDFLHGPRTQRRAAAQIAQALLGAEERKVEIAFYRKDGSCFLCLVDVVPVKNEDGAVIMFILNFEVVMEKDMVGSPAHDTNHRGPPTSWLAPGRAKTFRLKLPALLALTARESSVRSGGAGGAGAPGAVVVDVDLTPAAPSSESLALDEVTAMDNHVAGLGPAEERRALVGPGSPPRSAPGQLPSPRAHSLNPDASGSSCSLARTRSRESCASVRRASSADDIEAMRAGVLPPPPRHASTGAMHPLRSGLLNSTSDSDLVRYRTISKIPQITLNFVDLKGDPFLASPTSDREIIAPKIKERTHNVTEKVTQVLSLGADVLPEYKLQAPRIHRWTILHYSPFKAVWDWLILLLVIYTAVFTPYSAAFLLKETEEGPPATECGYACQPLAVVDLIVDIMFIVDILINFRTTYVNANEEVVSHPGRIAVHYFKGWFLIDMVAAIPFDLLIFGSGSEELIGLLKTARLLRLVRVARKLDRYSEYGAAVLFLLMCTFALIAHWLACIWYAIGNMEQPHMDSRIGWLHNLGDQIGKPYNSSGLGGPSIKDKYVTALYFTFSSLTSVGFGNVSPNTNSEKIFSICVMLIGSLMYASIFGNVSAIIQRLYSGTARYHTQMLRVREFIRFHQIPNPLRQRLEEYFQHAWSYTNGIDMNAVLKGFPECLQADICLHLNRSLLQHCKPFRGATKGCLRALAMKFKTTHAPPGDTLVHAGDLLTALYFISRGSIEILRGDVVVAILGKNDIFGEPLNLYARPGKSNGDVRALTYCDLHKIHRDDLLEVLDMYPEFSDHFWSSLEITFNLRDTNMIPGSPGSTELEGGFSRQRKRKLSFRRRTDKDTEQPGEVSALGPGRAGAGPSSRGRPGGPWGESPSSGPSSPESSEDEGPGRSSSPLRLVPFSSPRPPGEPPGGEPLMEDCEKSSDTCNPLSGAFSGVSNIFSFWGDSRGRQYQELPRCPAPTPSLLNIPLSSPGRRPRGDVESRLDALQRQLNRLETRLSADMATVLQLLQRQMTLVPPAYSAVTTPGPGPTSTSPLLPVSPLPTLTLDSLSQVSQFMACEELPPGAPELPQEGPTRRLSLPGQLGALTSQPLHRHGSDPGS

Point of comparison: `COc1cccc(C(=O)NNS(=O)(=O)c2ccc(C)cc2)c1`, “hERG current change (%, negative = inhibition) at 1uM” value 13%. Against it:
- Cc1ccc2[nH]cc(C(=O)CCl)c2c1 — higher, 15.2%
- CCOc1ccccc1NC1c2ccccc2C(=O)N1Cc1ccco1 (centres unmarked) — lower, 7.42%
- O=C(O)c1cccc(N2C(=O)CSC2=S)c1 — lower, 11.7%
- COc1ccccc1-n1c(-c2ccc(Cl)cc2)c[nH]c1=S — lower, 9.1%
- Cc1nc2scc(-c3ccco3)c2c(=O)n1/N=C/N(C)C — lower, 5.8%
- O=C(Nc1cccc(NC(=O)c2ccc(Cl)cc2)n1)c1ccc(Cl)cc1 — higher, 14.3%
- COc1ccc(-c2ccnc3nc(N4CCN(c5ccccc5)CC4)nn23)cc1 — higher, 14.9%
- CCCCn1nnc(NC(=O)C(c2ccccc2)c2ccccc2)n1 — lower, 11.2%
- COc1c(C)cc(S(=O)(=O)NCc2ccccn2)c(C)c1C — lower, 9.43%
- Nc1nnc(SCC(=O)OCc2ccccc2)s1 — higher, 14.4%
- CCN(CC)S(=O)(=O)c1ccc(N2CCOCC2)c(NS(=O)(=O)c2cc(C(C)(C)C)ccc2C)c1 — lower, 6.68%
- O=C(NCCc1cccs1)C1CC(c2c(Cl)cccc2Cl)=NO1 (centres unmarked) — lower, 10.6%
- CSCCC(NS(=O)(=O)c1ccccc1F)C(=O)NCCCn1nc(C)cc1C (centres unmarked) — lower, -1.95%
- COc1ccc(/C=C(\NC(=O)c2ccc(C)cc2)C(=O)NCCCN2CCOCC2)cc1OC — higher, 14.1%
- Cc1ccc(C(=O)N/C(=C\c2ccc(Cl)cc2)C(=O)NCCCN2CCOCC2)cc1 — lower, -78.6%
- COc1ccc(/C=C(\NC(=O)c2ccc(Cl)cc2)C(=O)NCCCN2CCOCC2)cc1OC — lower, 9.09%
- Cc1ccc(OCCOCCN2CCN(C)CC2)c(C(C)(C)C)c1.O=C(O)C(=O)O — higher, 13.2%
- COc1ccc(S(=O)(=O)NCC(c2cccnc2)N2CCN(c3ccccc3)CC2)cc1C (centres unmarked) — lower, -1.72%
- O=S(=O)(NCC(c1cccnc1)N1CCN(Cc2ccccc2)CC1)c1ccccc1 (centres unmarked) — lower, -52.4%
- CCN1CCN(C(CNS(=O)(=O)c2ccc(Cl)cc2)c2cccnc2)CC1 (centres unmarked) — lower, -10.6%
- Cc1ccc(S(=O)(=O)NCC(c2cccnc2)N2CCN(Cc3ccccc3)CC2)cc1 (centres unmarked) — lower, -39.6%
- COc1ccc(S(=O)(=O)NCC(c2cccnc2)N2CCN(Cc3ccccc3)CC2)cc1C (centres unmarked) — lower, -65.5%
- O=S(=O)(NCC(c1cccnc1)N1CCN(Cc2ccccc2)CC1)c1ccc(Cl)cc1 (centres unmarked) — lower, -60.6%
- COc1ccc(S(=O)(=O)NCC(c2cccnc2)N2CCN(Cc3ccccc3)CC2)cc1 (centres unmarked) — lower, -26.7%
- O=S(=O)(NCC(c1cccnc1)N1CCN(Cc2ccccc2)CC1)c1ccc(F)cc1 (centres unmarked) — lower, -42.6%
- CCN1CCN(C(CNS(=O)(=O)c2ccc(OC)c(C)c2)c2cccnc2)CC1 (centres unmarked) — lower, -27.5%
- COc1ccc(C(=O)NNC(=O)C(=O)NC2CCCCC2)cc1 — lower, 4.11%
- O=c1cccccc1NN=C1CCCCCC1 — higher, 14.1%
- Clc1ccc(/C=N/Nc2nnc(-c3ncc[nH]3)c3ccccc23)cc1 — lower, 4.89%
- Cc1cc(OCCCCOc2ccc(S(N)(=O)=O)c(C)c2)ccc1S(N)(=O)=O — lower, 12.7%
- O=C(O)Cn1c(=O)c2c3c(sc2n(Cc2ccc(Cl)cc2Cl)c1=O)CCCC3 — lower, 6.14%
- CC(Sc1nnc(C2CC2)n1C1CC1)C(=O)N(C)Cc1cccc(F)c1 (centres unmarked) — lower, -2.8%
- CCOC(=O)C1=C(c2ccccc2)NC(=O)N(C(C)=O)C1c1cccc([N+](=O)[O-])c1 (centres unmarked) — lower, 10.2%
- CCOCCCn1c(=N)c(S(=O)(=O)c2ccc(C)cc2)cc2c(=O)n3cc(C)ccc3nc21 — higher, 16.1%
- CC(C)OCCCn1c(=N)c(C(N)=S)cc2c(=O)n3ccccc3nc21 — lower, -74.5%
- CCOC(=O)c1cc2c(=O)n3ccccc3nc2n(CCCOC)c1=NC(C)=O — lower, -15.6%
- CC(C)OCCCn1c(=N)c(S(=O)(=O)c2ccccc2)cc2c(=O)n3ccccc3nc21 — lower, -0.118%
- Cc1ccc2nc3c(cc(C(N)=S)c(=N)n3CCCOC(C)C)c(=O)n2c1 — lower, -65.1%
- CCOCCCn1c(=N)c(S(=O)(=O)c2ccccc2)cc2c(=O)n3cc(C)ccc3nc21 — lower, 11.3%
- CCc1cc(C(=O)COc2ccc(F)cc2)c(O)cc1O — lower, 5.76%
- CCSc1nc2sc3c(c2c(=O)[nH]1)CC(C)(CC)OC3 (centres unmarked) — higher, 18.7%
- CCc1ccc(NC2=CC(=O)CC(c3ccco3)C2)cc1 (centres unmarked) — lower, 12.9%
- O=C1C=C(NCc2ccco2)CC(c2ccc(Cl)cc2)C1 (centres unmarked) — lower, -34.8%
- CCCCCCCNC1=CC(=O)CC(c2ccccc2)C1 (centres unmarked) — lower, -63.2%
- CC(C)CCNC1=CC(=O)CC(c2ccccc2)C1 (centres unmarked) — lower, -0.257%
- O=C1C=C(NCc2ccncc2)CC(c2ccccc2)C1 (centres unmarked) — lower, -22.8%
- CN(C)CCCNC1=CC(=O)CC(c2ccccc2)C1 (centres unmarked) — lower, -1.56%
- O=C1C=C(NCc2ccc3c(c2)OCO3)CC(c2ccccc2)C1 (centres unmarked) — lower, -81.9%
- CCCCCCCNC1=CC(=O)CC(c2ccco2)C1 (centres unmarked) — lower, -77.6%
- COc1ccc(C2CC(=O)C=C(NCc3ccc4c(c3)OCO4)C2)cc1 (centres unmarked) — lower, -32.6%
- O=C1C=C(NCc2ccc(Cl)cc2)CC(c2ccco2)C1 (centres unmarked) — lower, -91.3%
- O=C1C=C(Nc2ccc(Cl)cc2)CC(c2ccco2)C1 (centres unmarked) — lower, 4.78%
- CC(C)CNC1=CC(=O)CC(c2ccco2)C1 (centres unmarked) — higher, 14.5%
- Cc1cccc(OC(=O)NCCOC(=O)N(O)c2ccc(Cl)cc2)c1 — lower, 1.04%
- Cc1ccc(NC(=O)CSc2sc3c(O)cc(=O)[nH]c3c2C#N)c(F)c1 — lower, -4.66%
- Cc1cccc(C)c1NC(=O)CSc1nc2[nH]c(=O)cc(O)c2s1 — lower, 4.15%
- COc1ccc(N(CC(=O)NC2CC3CCC2C3)S(=O)(=O)c2ccc(C)c([N+](=O)[O-])c2)cc1 (centres unmarked) — lower, 10.2%
- O=C(NCc1ccco1)c1cccc(NS(=O)(=O)c2ccccc2F)c1 — lower, 6.58%
- Cc1ccc(NC(=O)CSCC(=O)NCc2cccc(C(F)(F)F)c2)cc1 — lower, 6.6%
- O=C(CN(C(=O)C1COc2ccccc2O1)c1ccccc1)NCC1CCCO1 (centres unmarked) — lower, -9.34%
- CCOc1ccccc1Nc1nc(N)nc(CSc2nncn2C)n1 — lower, 9.75%
- Cc1cccc(OCC(=O)Nc2ccc(C(=O)NCC(C)C)cc2)c1 — lower, 4.42%
- CCOCCCNC(=S)Nc1cc(OCC)c(NC(=O)c2ccco2)cc1OCC — lower, 7.7%
- COc1ccc(C(=O)N2CCN=C2SCc2cccnc2)cc1OC — lower, 9.25%
- COc1nnc(-c2ccc(C)c(S(=O)(=O)NC(C)C)c2)c2ccccc12 — lower, -5.36%
- COc1nnc(-c2ccc(C)c(S(N)(=O)=O)c2)c2ccccc12 — lower, 3.63%
- COc1nnc(-c2ccc(C)c(S(=O)(=O)N(C)C)c2)c2ccccc12 — lower, -53.6%
- CC(=O)Nc1ccc(NC2CCCCC2NS(=O)(=O)c2ccc(Cl)cc2)cc1 (centres unmarked) — lower, 12%
- CCOC(=O)C1(CCCc2ccccc2)CCN(CCCn2cccn2)CC1 — lower, -84.6%
- CCCn1cc(CN2CCC(Cc3cccc(F)c3)(C(=O)OCC)CC2)c(C)n1 — lower, -60.3%
- CCOC(=O)C1(Cc2ccc(Cl)cc2)CCN(C(C)Cc2ccc(O)c(OC)c2)CC1 (centres unmarked) — lower, -7.39%
- CCCn1cc(CN2CCC(Cc3ccccc3)(C(=O)OCC)CC2)c(C)n1 — lower, -14%
- CCOC(=O)C1(CCCc2ccccc2)CCN(Cc2nccn2CC)CC1 — lower, -45.8%
- CCOC(=O)C1(Cc2ccc(Cl)cc2)CCN(C(C)CCn2cccn2)CC1 (centres unmarked) — lower, -87.1%
- CCOC(=O)C1(Cc2ccccc2C(F)(F)F)CCN(C(C)CCn2cccn2)CC1 (centres unmarked) — lower, -40.8%
- CCOC(=O)C1(Cc2ccc(Cl)cc2)CCN(CCCn2cccn2)CC1 — lower, -77%
- CCOC(=O)C1(CCCc2ccccc2)CCN(Cc2cnn(C)c2)CC1 — lower, -46.4%
- CCOC(=O)C1(Cc2ccccc2C(F)(F)F)CCN(CCCn2cccn2)CC1 — lower, -49.2%
- CCOC(=O)C1(Cc2ccccc2)CCCN(CCCn2cccn2)C1 (centres unmarked) — lower, 3.88%
- CCOC(=O)C1(Cc2cccc(F)c2)CCN(Cc2cn(CC)nc2C)CC1 — lower, -6.14%
- Cc1ccc(C2=NN(CCC(=O)NCCCN3CCOCC3)C(=O)CC2)cc1 — lower, -9.94%
- O=C(CNC(=O)c1nc[nH]c1C(=O)NCC(=O)OCc1ccccc1)OCc1ccccc1 — lower, 10.3%
- COc1ccccc1NC(CC(=O)c1ccccc1)C(=O)OCC(=O)c1ccc(F)cc1 (centres unmarked) — lower, -11.1%
- COc1ccccc1C(=O)Nc1c2c(nn1-c1cccc(C)c1C)CS(=O)C2 (centres unmarked) — lower, -3.22%
- Cc1ccc(-n2c(O)c(C=Nc3ccc(S(=O)(=O)Nc4ncccn4)cc3)c3ccccc3c2=O)cc1C — lower, -2.78%
